In PubChem BioAssay (NCATS):
Where “and” joins values, the source holds several entries; their conditions need not be identical. Identical values can stand only once. Records with an inconclusive call do not appear. Entries that show only a call come without a potency. Unmarked numbers belong to inactive results. Calls of active or inactive are those of the source. Calls follow the shape of the dose curve; as a rule, active = well fitted inhibition curve with a large enough effect; inconclusive = small, poorly fitted or top-dose-only effect; inactive = flat fitted curve, though single readings scatter.

Experiment: Primary qHTS for inhibitors of nuclear receptor binding SET domain protein 2 (NSD2) in an isogenic RCH-ACV NSD2 p.E1099K mutant (9B) (AID 1645876); also: nearly all actives have a fitted effect of over 70% in size
Details: RCH-ACV (leukaemia line) NSD2 E1099K (9B) viability, CellTiter-Glo, 72 h; series mostly up to 44.9 µM
Potency is read from the fitted curve at half-maximal effect.

| Structure (SMILES) | activity change, negative = viability loss | Potency |
| --- | --- | --- |
| CC1(C)CC2C3=CCC4C5(C)CCC(OC6OC(C(=O)O)C(O)C(O)C6OC6OC(CO)C(O)C(O)C6OC6OC(CO)C(O)C(O)C6O)C(C)(CO)C5CCC4(C)C3(C)CCC2(C)C(OC2OCC(O)C(OC3OC(CO)C(O)C(O)C3O)C2O)C1O (stereo not drawn) | -1.65% [at 9.23 µM] | – |
| CC(NCc1ccc(OCc2cccc(F)c2)cc1)C(N)=O (stereo not drawn) | – | inactive |
| CC(/C=C/C1(O)C(C)CC(O)CC1(C)C)OC1OC(CO)C(O)C(O)C1O (stereo not drawn) | – | inactive |
| CC(NC(=O)CC(=O)O)c1nc2ccccc2c(=O)[nH]1 (stereo not drawn) | – | inactive |
| Cc1ncc([N+](=O)[O-])n1CC(O)CN1CCOCC1 (stereo not drawn) | – | inactive |
| COc1cc(C2Oc3c(O)cc(CCCO)cc3C2CO)ccc1O[C@H]1O[C@H](C)[C@@H](O)[C@H](O)[C@@H]1O (stereo partly drawn) | – | inactive |
| C/C=C/C=C/C=C/C(=O)O[C@@H]1C=C(CO)C(O)(C(=O)O)[C@@]2(C)CCCC(C)(C)[C@H]12 (stereo partly drawn) | – | inactive |
| C[C@@H]1C(=O)O[C@H]2CC34[C@H]5C[C@@H](C(C)(C)C)C36[C@@H](OC(=O)[C@@H]6O)OC4(C(=O)O5)[C@]21O (stereo partly drawn) | – | inactive |
| CC(C)CC1(C(=O)OCc2ccc(O[C@@H]3O[C@H](CO)[C@@H](O)[C@H](O)[C@H]3O)cc2)CC(=O)OC(C(=O)O)CC(=O)OCC2OC(O1)C(OC(=O)/C=C/c1ccc(O)cc1)C(O)C2O (stereo partly drawn) | 1.01% [at 9.23 µM] | – |
| COC1=Cc2c(nc3n(c2=O)C(C)C(=O)NC3(O)C(C)C)OC=C1 (stereo not drawn) | – | inactive |
| C[C@]12CCC[C@](C)(C(=O)O)C1CCC13C=C(CO)C(CCC12)C3 (stereo partly drawn) | – | inactive |
| C=C1CC[C@@H]2[C@](C)(CO[C@@H]3O[C@H](CO)[C@@H](O)[C@H](O)[C@H]3O)CCC[C@@]2(C)[C@@H]1CCC1=CCOC1=O | – | inactive |
| CC1(CO)CC2C(O)C(=O)C3(CO)CC3(C)C2C1 (stereo not drawn) | – | inactive |
| COc1c(C)c2c(c(O)c1C/C=C(\C)CC/C=C(\C)CCC(=O)O)C(=O)OC2 | – | inactive |
| COc1cc(/C=C/C(=O)O[C@H]2[C@H](O)[C@@H](CO)O[C@@]2(CO)O[C@H]2O[C@H](COC(=O)c3ccc(O)cc3)[C@@H](O)[C@H](O)[C@H]2O)cc(OC)c1OC | – | inactive |
| CC(C)C(=O)c1cn(CC(=O)COc2ccc(Oc3ccccc3)cc2)c2ccc(C(=O)O)cc12 | – | inactive |
| O=C(COc1ccc(Cl)cc1)NC1CCC(NC(=O)COc2ccc(Cl)cc2)CC1 (stereo not drawn) | – | inactive |
| CCOc1cc2ncc(C#N)c(Nc3ccc(OCc4ccccn4)c(Cl)c3)c2cc1NC(=O)/C=C/CN(C)C | – | 282 nM (active) and 1.32 µM (active) |
| CNC(=O)[C@H]1O[C@@H](n2cnc3c(NCc4ccc(N)c(I)c4)ncnc32)[C@H](O)[C@@H]1O | -0.539% [at 9.23 µM] | – |

| Structure (SMILES) | activity change, negative = viability loss | Potency |
| --- | --- | --- |
| C[C@H](CCC(=O)O)[C@H]1CC[C@H]2[C@@H]3[C@H](O)C[C@@H]4C[C@H](O)CC[C@]4(C)[C@H]3CC[C@]12C | – | inactive |
| C[C@@H]1C(=O)O[C@H]2[C@H]1CC[C@@]1(C)C(=O)C=C[C@](C)(O)[C@H]21 | – | inactive |
| COc1ccc2c3c1O[C@H]1C[C@@H](O)C=C[C@@]31CCN(C)C2 | – | inactive |
| Cc1nn(C)c(COc2ccc(N3CCN(S(=O)(=O)N(C)C)CC3)cc2)c1-c1cccc2c(CCCOc3cccc4ccccc34)c(C(=O)O)n(CCN3CCOCC3)c12 | – | inactive |
| C=CC1(C)CC(O)C2(CCC3C(C)(C(=O)O)CCCC3(C)C2=O)C1 (stereo not drawn) | – | inactive |
| CN1C(=O)N[C@@H](Cc2c[nH]c3c(Cl)cccc23)C1=O | – | inactive |
| C[C@@H]1O[C@@H](O[C@H]2[C@H](O)[C@@H](C(=O)O)O[C@@H](O[C@H]3CC[C@@]4(C)C(CC[C@]5(C)C4CC=C4C6CC(C)(C)CC[C@]6(C(=O)O)CC[C@]45C)C3(C)C)[C@@H]2O[C@@H]2O[C@H](CO)[C@@H](O)[C@H](O)[C@H]2O)[C@H](O)[C@H](O)[C@H]1O (stereo partly drawn) | -6.46% [at 9.23 µM] | – |
| OC[C@H]1O[C@@H](OC(CCCCc2ccc(O)cc2)CCc2ccc(O)cc2)[C@H](O[C@@H]2OC[C@](O)(CO)[C@H]2O)[C@@H](O)[C@@H]1O (stereo partly drawn) | – | inactive |
| CC(C)c1ccc(CC(=O)N2CCC[C@@H](c3cccc(OC(C)(C)C(=O)O)c3)C2)cc1 | – | inactive |
| COC(=O)C1C(c2ccc(O)cc2)C(C(=O)OC)C1c1ccc(O)cc1 (stereo not drawn) | – | inactive |
| C=C1C2=CC(O)C(C)C1(C)CC/C(C)=C/CCC1(C)OC1C2=O (stereo not drawn) | – | inactive |
| N[C@@H](CC(=O)N1CCn2c(nnc2C(F)(F)F)C1)Cc1[nH]nc2c(F)c(F)ccc12 | – | inactive |
| COc1cc2c(cc1O)C1(OC)Cc3ccc4c(c3C1N(C)CC2)OCO4 (stereo not drawn) | – | inactive |
| CC1=C(CC(=O)O)c2cc(F)ccc2C1=Cc1ccc(S(C)(=O)=O)cc1 | – | inactive |
| COc1ccc2c(c1O)OC[C@H]1c3ccc(O)cc3O[C@@H]21 | – | inactive |
| CC1(C)CCCC2(C)C(CO)C3CCC2C31 (stereo not drawn) | – | inactive |
| C=CC1C(O[C@@H]2O[C@H](CO)[C@@H](O)[C@H](O)[C@H]2O)OC=C(C(=O)OC)C1Cc1nccc2c1[nH]c1ccccc12 (stereo partly drawn) | – | inactive |
| O=c1ccn(C2OC(CO)C(O)C2O)c(=O)[nH]1 (stereo not drawn) | – | inactive |
| CO[C@@]12CC3[C@@H]([C@@H](O)[C@@H](OC(C)=O)C4[C@](C)(COC(C)=O)CCC[C@]34C)[C@@H](C)C1=CC(=O)O2 (stereo partly drawn) | – | inactive |
